The values below come from ChEMBL document CHEMBL2218924, “A broad activity screen in support of a chemogenomic map for kinase signalling research and drug discovery” (Biochem J, 2013).

Test [1] has as its target Vascular endothelial growth factor receptor 3 (Homo sapiens) (UniProt P35916). The note with it: at 10 µM.
The target of test [2] is Macrophage colony-stimulating factor 1 receptor (Homo sapiens) (UniProt P07333). The note with it: at 1 µM.
The target is the same in test [3]. The settings on record: at 10 µM.
In test [4] the target is Tyrosine-protein kinase Fyn (Homo sapiens) (UniProt P06241). The settings on record: at 1 µM.
Sequence of Tyrosine-protein kinase Fyn (Homo sapiens) (P06241 2-537 limits assumed): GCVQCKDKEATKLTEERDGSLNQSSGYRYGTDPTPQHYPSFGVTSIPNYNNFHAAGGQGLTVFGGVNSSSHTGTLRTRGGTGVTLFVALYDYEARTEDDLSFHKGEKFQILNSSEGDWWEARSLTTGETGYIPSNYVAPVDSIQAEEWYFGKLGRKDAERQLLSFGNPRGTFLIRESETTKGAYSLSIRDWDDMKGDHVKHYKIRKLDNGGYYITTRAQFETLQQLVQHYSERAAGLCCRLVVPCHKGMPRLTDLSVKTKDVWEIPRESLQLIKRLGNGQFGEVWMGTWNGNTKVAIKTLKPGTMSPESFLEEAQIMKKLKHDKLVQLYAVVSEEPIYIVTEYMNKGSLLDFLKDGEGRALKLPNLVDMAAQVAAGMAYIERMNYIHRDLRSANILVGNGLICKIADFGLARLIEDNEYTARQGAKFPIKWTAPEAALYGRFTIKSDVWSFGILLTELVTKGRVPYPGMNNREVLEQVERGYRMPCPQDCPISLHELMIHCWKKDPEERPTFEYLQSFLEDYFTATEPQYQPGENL
Test [5] has the same target. The settings on record: at 10 µM.
Test [6] deals with T1, Mitogen-activated protein kinase kinase kinase kinase 2 (Homo sapiens) (UniProt Q12851).
T1 sequence (whole entry): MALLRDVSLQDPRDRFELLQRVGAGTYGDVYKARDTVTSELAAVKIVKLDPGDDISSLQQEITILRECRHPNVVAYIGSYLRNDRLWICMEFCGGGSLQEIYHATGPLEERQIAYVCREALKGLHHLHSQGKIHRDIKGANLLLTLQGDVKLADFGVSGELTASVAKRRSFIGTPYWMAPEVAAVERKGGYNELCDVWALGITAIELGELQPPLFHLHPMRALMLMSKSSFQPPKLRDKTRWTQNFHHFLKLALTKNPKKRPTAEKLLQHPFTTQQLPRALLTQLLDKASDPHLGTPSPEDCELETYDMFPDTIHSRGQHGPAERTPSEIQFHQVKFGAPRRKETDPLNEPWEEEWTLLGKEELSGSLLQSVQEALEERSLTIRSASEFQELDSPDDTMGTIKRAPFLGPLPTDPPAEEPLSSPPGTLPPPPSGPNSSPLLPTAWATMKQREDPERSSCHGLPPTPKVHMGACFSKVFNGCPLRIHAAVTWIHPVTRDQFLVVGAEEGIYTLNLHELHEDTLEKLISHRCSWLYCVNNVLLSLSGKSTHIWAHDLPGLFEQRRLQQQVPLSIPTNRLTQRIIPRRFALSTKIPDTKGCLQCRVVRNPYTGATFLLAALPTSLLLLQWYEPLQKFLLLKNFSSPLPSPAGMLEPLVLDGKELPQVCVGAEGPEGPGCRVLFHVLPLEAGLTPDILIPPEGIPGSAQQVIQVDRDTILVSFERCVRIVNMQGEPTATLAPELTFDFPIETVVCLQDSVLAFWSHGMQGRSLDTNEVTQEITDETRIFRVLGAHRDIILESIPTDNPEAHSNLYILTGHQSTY
The settings on record: at 1 µM.

Test [7] has as its target T1, Mitogen-activated protein kinase kinase kinase kinase 2 (Homo sapiens). The settings on record: at 10 µM.
The target in test [8] is G protein-coupled receptor kinase 5 (Homo sapiens) (UniProt P34947). The settings on record: at 10 µM.
Sequence of G protein-coupled receptor kinase 5 (Homo sapiens) (P34947 whole entry, looked up): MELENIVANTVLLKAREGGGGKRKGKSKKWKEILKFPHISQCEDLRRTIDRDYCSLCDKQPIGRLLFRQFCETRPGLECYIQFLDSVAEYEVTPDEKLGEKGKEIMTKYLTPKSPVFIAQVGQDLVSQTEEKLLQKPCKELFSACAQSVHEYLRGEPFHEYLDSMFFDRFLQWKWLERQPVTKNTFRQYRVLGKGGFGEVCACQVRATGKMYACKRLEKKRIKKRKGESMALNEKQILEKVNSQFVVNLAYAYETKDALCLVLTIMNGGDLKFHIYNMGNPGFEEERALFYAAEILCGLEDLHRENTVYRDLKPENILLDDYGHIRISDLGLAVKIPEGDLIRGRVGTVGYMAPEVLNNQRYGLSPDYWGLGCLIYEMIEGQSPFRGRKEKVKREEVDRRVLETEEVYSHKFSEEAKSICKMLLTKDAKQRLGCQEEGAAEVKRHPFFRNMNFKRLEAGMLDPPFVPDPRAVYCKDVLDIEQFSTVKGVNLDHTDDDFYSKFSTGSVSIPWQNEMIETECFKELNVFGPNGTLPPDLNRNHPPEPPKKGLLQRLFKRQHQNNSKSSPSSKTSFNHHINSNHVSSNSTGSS
Test [9] addresses G protein-coupled receptor kinase 6 (Homo sapiens) (UniProt P43250). The settings on record: at 10 µM.
In test [10] the target is T2, Rhodopsin kinase GRK7 (Homo sapiens) (UniProt Q8WTQ7).
T2 sequence (whole entry): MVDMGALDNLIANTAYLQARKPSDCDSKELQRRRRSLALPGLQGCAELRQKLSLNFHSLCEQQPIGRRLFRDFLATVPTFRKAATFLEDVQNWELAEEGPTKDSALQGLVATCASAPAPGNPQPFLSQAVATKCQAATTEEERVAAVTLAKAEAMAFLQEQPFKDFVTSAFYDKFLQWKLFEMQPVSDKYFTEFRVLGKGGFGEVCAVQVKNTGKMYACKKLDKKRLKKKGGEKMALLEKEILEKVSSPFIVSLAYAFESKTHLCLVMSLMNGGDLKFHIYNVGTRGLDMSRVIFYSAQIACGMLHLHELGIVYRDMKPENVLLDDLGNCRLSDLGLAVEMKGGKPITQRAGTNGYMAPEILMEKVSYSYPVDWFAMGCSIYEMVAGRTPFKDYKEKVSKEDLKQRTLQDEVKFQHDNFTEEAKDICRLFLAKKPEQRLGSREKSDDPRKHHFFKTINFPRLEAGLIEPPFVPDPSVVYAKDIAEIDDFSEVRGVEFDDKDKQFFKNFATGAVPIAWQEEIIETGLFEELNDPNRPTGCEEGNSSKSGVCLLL
The settings on record: at 1 µM.

Test [11] concerns the target T2, Rhodopsin kinase GRK7 (Homo sapiens). The note with it: at 10 µM.
Test [12] addresses Glycogen synthase kinase-3 alpha (Homo sapiens) (UniProt P49840). The note with it: at 1 µM.
The target is the same in test [13]. The note with it: at 10 µM.
Test [14] concerns the target Glycogen synthase kinase-3 beta (Homo sapiens) (UniProt P49841). The note with it: at 1 µM.
Test [15] shares this target. The settings on record: at 10 µM.
Test [16] deals with Homeodomain-interacting protein kinase 1 (Homo sapiens) (UniProt Q86Z02). The settings on record: at 1 µM.
Test [17] concerns the target Homeodomain-interacting protein kinase 2 (Homo sapiens) (UniProt Q9H2X6). The settings on record: at 1 µM.
The target is the same in test [18]. The settings on record: at 10 µM.
Test [19] deals with Homeodomain-interacting protein kinase 3 (Homo sapiens) (UniProt Q9H422). The settings on record: at 1 µM.
Test [20] concerns the target Homeodomain-interacting protein kinase 1 (Homo sapiens) (UniProt Q86Z02). The note with it: at 10 µM.

Sequence of G protein-coupled receptor kinase 6 (Homo sapiens) (P43250 whole entry, looked up): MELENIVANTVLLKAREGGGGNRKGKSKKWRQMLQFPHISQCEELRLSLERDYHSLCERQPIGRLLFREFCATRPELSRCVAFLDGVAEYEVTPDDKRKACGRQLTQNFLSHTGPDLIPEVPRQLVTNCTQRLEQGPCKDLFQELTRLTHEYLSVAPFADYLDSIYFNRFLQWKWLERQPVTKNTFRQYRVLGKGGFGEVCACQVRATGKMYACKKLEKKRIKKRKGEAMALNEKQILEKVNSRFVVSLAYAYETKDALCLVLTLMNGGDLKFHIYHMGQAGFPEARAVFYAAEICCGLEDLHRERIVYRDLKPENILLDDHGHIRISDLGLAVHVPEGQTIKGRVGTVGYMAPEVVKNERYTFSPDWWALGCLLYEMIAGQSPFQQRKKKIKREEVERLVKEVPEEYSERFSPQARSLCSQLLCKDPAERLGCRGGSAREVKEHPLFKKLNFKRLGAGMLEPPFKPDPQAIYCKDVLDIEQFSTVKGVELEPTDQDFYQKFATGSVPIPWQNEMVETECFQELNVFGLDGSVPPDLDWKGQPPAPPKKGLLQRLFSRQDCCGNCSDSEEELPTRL
Sequence of Homeodomain-interacting protein kinase 2 (Homo sapiens) (Q9H2X6 whole entry, looked up): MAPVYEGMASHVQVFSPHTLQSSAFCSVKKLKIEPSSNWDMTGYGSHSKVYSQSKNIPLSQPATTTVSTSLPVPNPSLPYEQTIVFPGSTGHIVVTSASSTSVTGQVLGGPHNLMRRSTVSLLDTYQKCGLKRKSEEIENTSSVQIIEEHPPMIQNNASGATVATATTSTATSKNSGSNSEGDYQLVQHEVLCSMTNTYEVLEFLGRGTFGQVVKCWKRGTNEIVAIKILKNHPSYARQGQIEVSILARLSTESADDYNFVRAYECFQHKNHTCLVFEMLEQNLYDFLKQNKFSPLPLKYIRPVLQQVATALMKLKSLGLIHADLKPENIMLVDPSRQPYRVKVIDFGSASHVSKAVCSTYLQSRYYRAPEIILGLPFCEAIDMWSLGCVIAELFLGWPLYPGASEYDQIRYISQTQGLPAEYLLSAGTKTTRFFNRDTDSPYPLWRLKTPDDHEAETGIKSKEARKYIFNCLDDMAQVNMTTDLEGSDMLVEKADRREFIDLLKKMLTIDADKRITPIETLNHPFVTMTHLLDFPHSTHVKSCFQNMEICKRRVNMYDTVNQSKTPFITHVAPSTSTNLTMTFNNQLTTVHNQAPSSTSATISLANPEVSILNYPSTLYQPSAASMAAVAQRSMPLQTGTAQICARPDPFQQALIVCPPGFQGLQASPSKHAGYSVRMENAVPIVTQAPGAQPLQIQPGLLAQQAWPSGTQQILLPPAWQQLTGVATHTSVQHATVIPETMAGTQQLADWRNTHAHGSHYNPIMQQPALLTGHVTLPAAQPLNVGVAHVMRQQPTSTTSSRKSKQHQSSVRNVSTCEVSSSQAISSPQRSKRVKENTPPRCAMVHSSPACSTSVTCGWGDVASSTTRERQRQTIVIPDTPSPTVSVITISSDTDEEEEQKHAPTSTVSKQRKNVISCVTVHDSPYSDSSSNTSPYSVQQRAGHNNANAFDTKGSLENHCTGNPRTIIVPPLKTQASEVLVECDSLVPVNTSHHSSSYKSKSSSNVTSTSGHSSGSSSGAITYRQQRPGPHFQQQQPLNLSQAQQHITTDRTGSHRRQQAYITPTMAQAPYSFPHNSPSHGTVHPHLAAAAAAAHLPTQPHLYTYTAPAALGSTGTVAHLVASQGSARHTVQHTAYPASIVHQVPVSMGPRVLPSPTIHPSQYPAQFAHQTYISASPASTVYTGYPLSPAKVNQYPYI
Sequence of Vascular endothelial growth factor receptor 3 (Homo sapiens) (P35916 whole entry): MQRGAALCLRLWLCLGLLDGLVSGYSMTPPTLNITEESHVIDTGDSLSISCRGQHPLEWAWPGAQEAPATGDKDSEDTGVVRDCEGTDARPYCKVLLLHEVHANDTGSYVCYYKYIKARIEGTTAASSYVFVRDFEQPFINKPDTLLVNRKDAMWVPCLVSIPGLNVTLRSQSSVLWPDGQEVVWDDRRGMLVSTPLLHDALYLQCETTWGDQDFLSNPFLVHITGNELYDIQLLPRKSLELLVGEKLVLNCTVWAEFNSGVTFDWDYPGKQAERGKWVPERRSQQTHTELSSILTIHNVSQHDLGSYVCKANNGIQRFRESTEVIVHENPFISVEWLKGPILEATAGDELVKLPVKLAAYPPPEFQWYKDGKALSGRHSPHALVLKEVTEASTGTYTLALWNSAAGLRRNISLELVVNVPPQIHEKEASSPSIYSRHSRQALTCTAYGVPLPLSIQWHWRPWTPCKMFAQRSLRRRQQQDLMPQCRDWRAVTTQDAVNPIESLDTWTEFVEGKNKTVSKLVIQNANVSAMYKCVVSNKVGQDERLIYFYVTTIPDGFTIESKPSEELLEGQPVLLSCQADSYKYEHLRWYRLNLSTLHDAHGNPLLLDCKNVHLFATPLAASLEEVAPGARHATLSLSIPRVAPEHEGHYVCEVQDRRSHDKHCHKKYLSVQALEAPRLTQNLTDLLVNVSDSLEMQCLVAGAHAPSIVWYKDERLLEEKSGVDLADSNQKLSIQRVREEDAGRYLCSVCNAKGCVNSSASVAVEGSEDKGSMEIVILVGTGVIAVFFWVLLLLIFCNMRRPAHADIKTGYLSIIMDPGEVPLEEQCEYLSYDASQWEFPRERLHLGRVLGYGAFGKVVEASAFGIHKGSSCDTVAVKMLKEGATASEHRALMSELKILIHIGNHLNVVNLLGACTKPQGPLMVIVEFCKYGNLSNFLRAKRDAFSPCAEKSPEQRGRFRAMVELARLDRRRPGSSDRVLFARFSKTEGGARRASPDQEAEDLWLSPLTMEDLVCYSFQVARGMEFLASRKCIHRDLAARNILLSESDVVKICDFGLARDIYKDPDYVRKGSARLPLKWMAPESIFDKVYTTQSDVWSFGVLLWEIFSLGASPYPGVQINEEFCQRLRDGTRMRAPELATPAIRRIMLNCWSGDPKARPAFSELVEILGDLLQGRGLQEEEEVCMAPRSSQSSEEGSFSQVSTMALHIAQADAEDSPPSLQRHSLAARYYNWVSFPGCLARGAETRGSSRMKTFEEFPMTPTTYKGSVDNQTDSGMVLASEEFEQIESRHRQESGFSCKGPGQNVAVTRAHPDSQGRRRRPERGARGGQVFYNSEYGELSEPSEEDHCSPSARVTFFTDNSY
Sequence of Glycogen synthase kinase-3 beta (Homo sapiens) (P49841 whole entry, looked up): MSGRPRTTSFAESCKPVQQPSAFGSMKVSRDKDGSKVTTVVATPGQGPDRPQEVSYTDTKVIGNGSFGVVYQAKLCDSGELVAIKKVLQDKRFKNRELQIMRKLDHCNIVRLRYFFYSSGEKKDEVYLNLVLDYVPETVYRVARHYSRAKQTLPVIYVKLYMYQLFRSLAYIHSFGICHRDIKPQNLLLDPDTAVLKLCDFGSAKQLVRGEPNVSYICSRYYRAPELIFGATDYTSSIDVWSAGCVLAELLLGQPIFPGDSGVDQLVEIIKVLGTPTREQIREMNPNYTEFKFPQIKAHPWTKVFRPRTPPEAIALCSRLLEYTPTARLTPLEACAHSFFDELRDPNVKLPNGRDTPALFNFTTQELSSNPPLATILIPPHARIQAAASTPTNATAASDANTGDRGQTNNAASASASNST

As for `COc1cc2nccc(Oc3ccc(NC(=S)NC(=O)c4ccccc4C)cc3)c2cc1OC`, the residual activity in test [1] was 0%; in [2], 0%; in [3], -1%; in test [4], -1%; in test [5] it was 0%; in [6], 68%. In addition, the residual activity in [7] came to 44%; in test [8] it was 88%; in [9] it was 79%; in test [10] it was 88%; in test [11], 84%; in test [12], 120%. For the same compound, the residual activity in test [13] turned out to be 147%; in test [14], 86%; in [15], 99%; in test [16] it was 93%; in test [17], 100%; in [18] it was 91%. Moreover, in test [19], the residual activity is 88%.
In the case of `Cn1c2ccccc2c2c3c(c4c5ccccc5n(CCC#N)c4c21)CNC3=O`, the residual activity in test [1] stood at 3%; in test [2], 14%; in test [3], 5%; in test [4], 47%; in [5], 58%; in test [6], 2%. Further, the residual activity in test [7] is 1%; in test [8] it was 75%; in [10], 16%; in test [11], 34%; in [12], 20%; in test [13] it was 19%. The residual activity in test [14] is 15%; in [15], 26%; in test [17], 20%; in [18], 11%.
Take `CCOC(=O)c1c(C)[nH]c(/C=C2\C(=O)Nc3ccccc32)c1C`: the residual activity was found to be 3% in [1]; 20% in test [2]; 9% in test [3]; 87% in [4]; 99% in [5]; 89% in test [6]. In addition, the residual activity in test [7] amounted to 77%; in test [9], 94%; in test [13], 129%; in [14], 99%; in test [15], 80%.
As for `c1ccc(-c2cnc(Nc3ccc(OCCN4CCCC4)cc3)s2)cc1`, the residual activity in [1] is 1%; in [2], 1%; in [3], 1%; in test [4] it was 55%; in test [5] it was 13%; in test [6] it was 100%. Besides, the residual activity came out at 39% in test [7]; 105% in test [8]; 105% in test [10]; 109% in [12]; 133% in test [13]; 67% in [17]. Moreover, the residual activity is 19% in [18] and 78% in test [19].
Take `N#Cc1c(NC(=O)c2cccc3ccccc23)sc2c1CCCC2`: the residual activity in [1] amounted to 86%; in [2], 69%; in [3] it was 74%; in test [4], 72%; in test [5] it was 87%; in test [7], 90%. Also, the residual activity in [8] stood at 98%; in [9], 90%; in [12] it was 84%; in [13] it was 80%; in test [15], 100%; in test [19], 99%.
As to `O=C(CCCc1ccc(-c2ccccc2F)cc1)Nc1ccc(O)cc1`, the residual activity worked out at 83% in [1]; 97% in test [2]; 43% in test [3]; 82% in test [4]; 72% in test [5]; 96% in [6]. The residual activity was found to be 89% in test [7]; 91% in test [8]; 90% in test [9]; 104% in test [10]; 86% in [11]; 84% in [13]. The residual activity is 102% in test [14]; 79% in test [15]; 108% in [16]; 104% in test [20]; 111% in [17]; 105% in test [18]. Moreover, the residual activity in test [19] was 103%.
Turning to `COc1ccc(-c2cnc3c(-c4ccsc4)cnn3c2)cc1`, the residual activity in test [1] amounted to 7%; in test [2], 28%; in test [3] it was 5%; in test [4] it was 98%; in [5], 84%; in test [6] it was 96%. Besides, the residual activity in test [7] stood at 83%; in [9], 88%; in test [14], 87%; in test [15], 88%; in test [17] it was 93%; in test [18], 95%.
In the case of `CSc1nc(-c2ccc(F)cc2)c(-c2ccnc(NC(C)c3ccccc3)c2)[nH]1` (stereo not given), the residual activity in test [1] worked out at 64%; in test [3], 41%; in test [4], 87%; in test [5] it was 69%; in test [6] it was 75%; in [7], 56%. Besides, the residual activity in test [8] worked out at 91%; in test [13], 96%; in test [20], 97%; in [18], 86%.
Take `CC(C)(C)c1nc2c3ccc(F)cc3c3c(=O)[nH]ccc3c2[nH]1`: the residual activity in test [1] came out at 16%; in test [2], 54%; in [3], 18%; in test [6] it was 19%; in [7], 11%; in [8], 66%. Besides, the residual activity in [9] was 68%; in test [20] it was 98%; in [17], 65%; in [18] it was 21%; in test [19] it was 79%.
Turning to `Nc1nccc(-c2c(-c3ccc(F)cc3)ncn2C2CCNCC2)n1`, the residual activity was 10% in test [1]; 82% in [6]; 61% in test [7]; 64% in test [15]; 82% in test [20]; 62% in test [18].
Turning to `O=c1c(-c2ccc(F)cc2)c(-c2ccncc2)[nH]n1-c1ccc(Cl)cc1`, the residual activity stood at 20% in [1]; 61% in test [3]; 66% in [5]; 100% in test [8]; 100% in test [9]; 69% in test [13]. Also, the figures for the residual activity in test [14], in [15] and in [18] were 102%, 56% and 99%, respectively.
In the case of `CCOc1nc(NC(=O)Cc2cc(OC)ccc2OC)cc(N)c1C#N`, the results for the residual activity in test [1], in test [3] and in test [7] were 64%, 53% and 72%, respectively.
On to `COc1ccc(COc2ccc(Cc3cnc(N)nc3N)cc2OC)cc1`, for which the residual activity in test [1] was 115%; in [7], 63%; in test [12] it was 120%; in test [13], 119%; in test [15] it was 80%.
Regarding `Fc1ccc(-c2nc3n(c2-c2ccncc2)CCS3)cc1`, the residual activity turned out to be 43% in test [1]; 90% in [2]; 84% in test [3]; 92% in test [4]; 83% in test [5]; 83% in [7]. The residual activity is 88% in test [12], 88% in test [13] and 91% in [18].
For `CCN1/C(=C/C(C)=O)Sc2ccc(OC)cc21`, the residual activity was 65% in test [1]; 81% in [2]; 66% in test [3]; 80% in test [4]; 74% in test [6]; 55% in test [7]. In addition, the residual activity in test [9] worked out at 79%; in [13], 34%; in [15], 63%; in test [19] it was 82%.
Take `COc1ccc(Cl)cc1NC(=O)Nc1cc(C)nc2ccccc12`: the residual activity in test [1] came out at 93%; in test [2], 89%; in test [3] it was 73%; in test [6], 93%; in [7], 77%; in test [9], 92%. For the same compound, the residual activity stood at 99% in [10]; 88% in test [11]; 97% in test [16]; 98% in test [17]; 87% in test [18]; 99% in test [19].
For `O=S(=O)(NCCNC/C=C/c1ccc(Br)cc1)c1cccc2cnccc12`, the residual activity in [1] turned out to be 26%; in [2], 116%; in test [4], 75%; in [5], 55%; in test [6] it was 76%; in [7] it was 42%. Also, the figures for the residual activity in test [9] and in test [11] were 81% and 58%, respectively.
Consider `O=C1NC(=O)C(c2cn(CCCn3ccnc3)c3ccccc23)=C1Nc1ccccc1`, for which the residual activity turned out to be 9% in [1]; 66% in test [2]; 40% in test [3]; 54% in [6]; 13% in test [7]; 30% in test [8]. In addition, the residual activity in test [9] came to 59%; in [10], 75%; in [11] it was 22%; in test [12] it was 14%; in [13] it was 1%; in test [14] it was 14%. Besides, the residual activity in test [15] stood at 3%.
Consider `COc1ccc(CNC(=O)Nc2ncc([N+](=O)[O-])s2)cc1`, for which the residual activity in test [1] worked out at 17%; in [2], 77%; in test [3] it was 58%; in test [4], 105%; in test [14], 28%; in test [15] it was 14%.
